Source: PubChem BioAssay
Unmarked numbers belong to inactive results. Activity calls are given as the source filed them. Unless noted, no stated cut-off is given here; in the data, active means inhibition above about 33%; inactive means the rest.

What was measured:
[1] = StAR promoter reporter inhibitors, counter-screen for LRH-1 inverse agonist project, cell-based, luminescence, high throughput (AID 651611; in the data active means inhibition above about 28%); conditions: StAR promoter luciferase reporter counterscreen, at 3.6 µM, stronger effect = higher value
[2] = target: Nuclear receptor subfamily 5 group A member 2 (Homo sapiens) (UniProt O00482); experiment: LRH-1 (NR5A2) inverse agonists, retest, confirmation, cell-based, luminescence (AID 651613; in the data active means inhibition above about 42%;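 further: HEK293T cells co-transfected with LRH-1 and StAR promoter luciferase reporter; 0% = vehicle wells and 100% = parental cells lacking receptor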); conditions: cell-based LRH-1 luciferase reporter, inverse agonism; at 3.6 µM; stronger effect = higher value
Sequence of Nuclear receptor subfamily 5 group A member 2 (Homo sapiens) (O00482 whole entry, looked up): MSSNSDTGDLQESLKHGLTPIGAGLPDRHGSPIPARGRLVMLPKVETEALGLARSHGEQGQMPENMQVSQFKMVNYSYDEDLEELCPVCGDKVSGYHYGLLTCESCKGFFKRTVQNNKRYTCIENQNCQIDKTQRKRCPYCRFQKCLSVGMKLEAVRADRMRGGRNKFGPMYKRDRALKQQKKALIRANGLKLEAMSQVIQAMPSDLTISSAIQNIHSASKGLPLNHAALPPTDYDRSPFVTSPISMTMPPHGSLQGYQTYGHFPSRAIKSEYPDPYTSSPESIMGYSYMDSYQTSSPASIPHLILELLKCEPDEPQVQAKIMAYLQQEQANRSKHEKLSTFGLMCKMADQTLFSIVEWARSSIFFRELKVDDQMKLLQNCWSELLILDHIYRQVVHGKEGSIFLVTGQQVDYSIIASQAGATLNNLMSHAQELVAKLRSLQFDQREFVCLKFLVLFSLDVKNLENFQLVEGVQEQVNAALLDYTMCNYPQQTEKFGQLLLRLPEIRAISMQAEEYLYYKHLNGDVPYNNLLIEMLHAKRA

[3] = target: Steroidogenic factor 1 (Homo sapiens) (UniProt Q13285); experiment: SF1 (NR5A1) inverse agonists, counter-screen for LRH-1 inverse agonist project, cell-based, luminescence, high throughput (AID 651614; in the data active means inhibition above about 44%;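 further: cells cotransfected with StAR promoter reporter and SF1 expression vector; 0% = vehicle on cells with receptor and 100% = vehicle on cells lacking receptor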); conditions: cell-based SF1 luciferase reporter, at 3.6 µM, stronger effect = higher value
Sequence of Steroidogenic factor 1 (Homo sapiens) (Q13285 whole entry, looked up, the tested form may be a part): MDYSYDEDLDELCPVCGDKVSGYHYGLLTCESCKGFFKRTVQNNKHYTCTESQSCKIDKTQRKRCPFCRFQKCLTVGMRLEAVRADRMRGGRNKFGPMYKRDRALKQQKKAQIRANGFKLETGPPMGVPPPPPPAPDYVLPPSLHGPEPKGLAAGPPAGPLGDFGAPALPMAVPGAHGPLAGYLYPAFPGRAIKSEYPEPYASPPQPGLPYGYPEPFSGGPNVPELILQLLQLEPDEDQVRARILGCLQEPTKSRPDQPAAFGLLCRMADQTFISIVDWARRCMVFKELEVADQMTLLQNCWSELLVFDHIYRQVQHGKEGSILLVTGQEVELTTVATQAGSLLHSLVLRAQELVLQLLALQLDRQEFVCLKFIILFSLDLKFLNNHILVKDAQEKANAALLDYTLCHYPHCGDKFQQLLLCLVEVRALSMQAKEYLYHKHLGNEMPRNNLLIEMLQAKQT

[4] = VP16 transactivation reporter inhibitors, counter-screen for LRH-1 inverse agonist project, cell-based, luminescence, high throughput (AID 651615); conditions: Gal4-VP16 luciferase reporter cells, at 3.6 µM, stronger effect = higher value

| SMILES | inhibition [1] | inhibition [2] | inhibition [3] | inhibition [4] |
| --- | --- | --- | --- | --- |
| COc1ccc(OCCNC(=O)c2ccccc2OCC(=O)Nc2ccc(NC(C)=O)cc2)cc1 | 16% | 49.8% (active) | 52.4% (active) | 0% |
| Cc1cc(N2CCN(c3nc4ccccc4s3)CC2)n2ncnc2n1 | 21.5% | 52.4% (active) | 54.6% (active) | 50.3% (active) |
| O=C(CN1CCN(c2ncccn2)CC1)N1CCCc2c1c(=O)oc1ccc(O)cc21 | 13% | 62.6% (active) | 53.6% (active) | -33.2% |
| CCN(CC)C(=O)CSc1nc2ccc(NC(=O)CSc3nccn3C)cc2s1 | -37.7% | 0.81% | 7.59% | -9.75% |
| Cc1cc(Br)ccc1NC(=O)CN1C(=O)CCC1=O | 7.63% | 58.1% (active) | 72.2% (active) | 4.01% |
| Cc1cc2ccccn2c1C(=O)c1cccc([N+](=O)[O-])c1 | 10.1% | 44% (active) | 42% | -4.87% |
| COc1cccc(NC(=O)c2oc3ccccc3c2NC(=O)C2CC2)c1 | -5.29% | 50.6% (active) | 47.1% (active) | -8.83% |
| Cc1ccc(NC(=O)[C@H](Cc2c[nH]c3ccccc23)NC(=O)[C@@H]2Cc3ccccc3CN2)c(C)c1 | 78.4% (active) | 3.94% | 71.4% (active) | 77.5% (active) |
| O=C(CCl)NCCCN(C(=O)C(Cl)Cl)c1ccc([N+](=O)[O-])cc1 | 16.7% | 59.2% (active) | 53.5% (active) | -8.07% |
